The test system of assay [1] is S. cerevisiae SK1 pCDA2-eGFP (USY613), sporulating. Briefly: CDA2-GFP sporulation assay sensitivity score (z-score vs DMSO controls); higher = stronger inhibition of sporulation, active = hit call of the paper.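 Note: active if sensitivity score above 5.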
The subject of assay [2] is S. cerevisiae AD1-9 (efflux-pump deficient), vegetative growth in YPD. In words: growth sensitivity score (doubling time z-score vs DMSO controls); higher = slower growth, strongly negative scores also mark growth inhibition (complete suppression), active = hit call of the paper. A digest of the protocol: (§1)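 Saccharomyces cerevisiae strains BY4741 and AD1-9 were seeded in rich medium in microtiter plates at an OD600 of 0.065. Compounds were added at a 1:100 dilution of DMSO stock. Optical density was read every 15 min for 24 hours on a Tecan GENios reader. Average doubling time was the time taken to reach a set generation point divided by generation number, and the growth sensitivity score was (compound mean − DMSO-control mean)/DMSO-control SD, using eight DMSO controls per experiment.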

For assay [3], the system named is S. cerevisiae BY4741 (wild-type), vegetative growth in YPD. Described as above. A digest of the protocol: as §1

The structures appear in SMILES notation. Where a name gives a salt, the structure may show the parent alone.

On to `C[C@@H](O)[C@H]1C(=O)N2C(C(=O)O)=C(S[C@@H]3CN[C@H](C(=O)N(C)C)C3)[C@H](C)[C@H]12` [Meropenem] (stock concentration (mM, diluted 1:100): 11.4), for which, in assay [1], the “CDA2-GFP sporulation assay sensitivity score” value is -2.33 (inactive). For the same molecule, the growth sensitivity score is 0.68 (inactive) in assay [2] and -1.19 (inactive) in assay [3].

In the case of `CC(C)[C@H]1CC[C@H](C(=O)N[C@H](Cc2ccccc2)C(=O)O)CC1` [Nateglinide] (stock concentration (mM, diluted 1:100): 10), the “CDA2-GFP sporulation assay sensitivity score” value in assay [1] is 0.06 (inactive). In addition, the growth sensitivity score in assay [2] is 0.63 (inactive); in assay [3] it was -0.35 (inactive).

As for `O=C(CCNNC(=O)c1ccncc1)NCc1ccccc1` [Nialamide] (stock concentration (mM, diluted 1:100): 10), the “CDA2-GFP sporulation assay sensitivity score” value in assay [1] is 1.74 (inactive). In addition, the figures for the growth sensitivity score in assay [2] and in assay [3] were -0.06 (inactive) and 0.19 (inactive), respectively.

`CCOc1cc(N)c(Cl)cc1C(=O)NCC1CN(Cc2ccc(F)cc2)CCO1` (configuration not stated) [Mosapride citrate] (stock concentration (mM, diluted 1:100): 6.9): the “CDA2-GFP sporulation assay sensitivity score” value in assay [1] is 1.67 (inactive). Besides, the growth sensitivity score in assay [2] was 17.2 (active); in assay [3], 3.25 (active).

As to `COc1ccc2[nH]c([S+]([O-])Cc3ncc(C)c(OC)c3C)nc2c1` (configuration not stated) [Esomeprazole mg] (stock concentration (mM, diluted 1:100): 4.8), the “CDA2-GFP sporulation assay sensitivity score” value in assay [1] is 3.2 (inactive). Also, the results for the growth sensitivity score in assay [2] and in assay [3] were -2.89 and 0.69 (inactive), respectively.

On to `C[C@@H]1C[C@H]2[C@@H]3C[C@H](F)C4=CC(=O)C(Cl)=C[C@]4(C)[C@@]3(F)[C@@H](O)C[C@]2(C)[C@@]1(O)C(=O)CO` [Halometasone monohydrate] (stock concentration (mM, diluted 1:100): 10), for which the “CDA2-GFP sporulation assay sensitivity score” value in assay [1] was 0.27 (inactive). The values for the growth sensitivity score in assay [2] and in assay [3] were 2.32 (active) and -0.26 (inactive), respectively.

On to `C=C1/C(=C\C=C2/CCC[C@]3(C)[C@@H]([C@H](C)/C=C/[C@@H](O)C4CC4)CC[C@@H]23)C[C@@H](O)C[C@@H]1O` [Calcipotriol] (stock concentration (mM, diluted 1:100): 10.1), for which the growth sensitivity score in assay [3] was -0.31 (inactive).

In the case of `Nc1nnc(-c2cccc(Cl)c2Cl)c(N)n1` [Lamotrigine] (stock concentration (mM, diluted 1:100): 10.3), in assay [1], the “CDA2-GFP sporulation assay sensitivity score” value was 0.64 (inactive). Moreover, the growth sensitivity score in assay [3] was -1.57 (inactive).

As for `CN1CCN(C2=Nc3ccccc3Oc3ccc(Cl)cc32)CC1` [Loxapine succinate] (stock concentration (mM, diluted 1:100): 11), the “CDA2-GFP sporulation assay sensitivity score” value in assay [1] was 2.27 (inactive). Moreover, the growth sensitivity score in assay [2] was 6.01 (active); in assay [3] it was 1.9 (inactive).

In the case of `COc1cc(C(=O)NS(=O)(=O)c2ccccc2C)ccc1Cc1cn(C)c2ccc(NC(=O)OC3CCCC3)cc12` [Zafirlukast] (stock concentration (mM, diluted 1:100): 10), the “CDA2-GFP sporulation assay sensitivity score” value in assay [1] is 0.72 (inactive). In addition, the growth sensitivity score is 40.9 (active) in assay [2] and -1.75 (inactive) in assay [3].

`CC(c1cc2ccccc2s1)N(O)C(N)=O` (configuration not stated) [Zileuton] (stock concentration (mM, diluted 1:100): 10): the “CDA2-GFP sporulation assay sensitivity score” value in assay [1] was -0.22 (inactive). In addition, the growth sensitivity score in assay [2] is 0.45 (inactive); in assay [3], -0.81 (inactive).

On to `Oc1ccc(C2CNCCc3c2cc(O)c(O)c3Cl)cc1` (configuration not stated) [Fenoldopam mesylate] (stock concentration (mM, diluted 1:100): 7.7), for which the “CDA2-GFP sporulation assay sensitivity score” value in assay [1] is -0.81 (inactive). In addition, the growth sensitivity score is -1.09 (inactive) in assay [2] and -0.74 (inactive) in assay [3].

Take `CS(=O)(=O)c1ccc(-c2cc(Br)sc2-c2ccc(F)cc2)cc1` (stock concentration (mM, diluted 1:100): 10): the “CDA2-GFP sporulation assay sensitivity score” value in assay [1] is 12.1 (inactive). Further, the growth sensitivity score in assay [2] was 8.97 (active); in assay [3], -0.63 (inactive).

For the molecule `COc1c(N2C[C@@H]3CCCN[C@@H]3C2)c(F)cc2c(=O)c(C(=O)O)cn(C3CC3)c12` [Moxifloxacin hydrochloride] (stock concentration (mM, diluted 1:100): 9.2), in assay [1], the “CDA2-GFP sporulation assay sensitivity score” value is 2.59 (inactive). In addition, the growth sensitivity score in assay [2] was 22.4 (active); in assay [3], 0.08 (inactive).

As for `C[C@H]1COc2c(N3CCN(C)CC3)c(F)cc3c(=O)c(C(=O)O)cn1c23` [Levofloxacin] (stock concentration (mM, diluted 1:100): 10), the “CDA2-GFP sporulation assay sensitivity score” value in assay [1] was -0.01 (inactive). Further, the growth sensitivity score in assay [3] was -0.66 (inactive).

Take `CCOC(=O)C1=C(COCCN)NC(C)=C(C(=O)OC)C1c1ccccc1Cl` (configuration not stated) [Amlodipine base] (stock concentration (mM, diluted 1:100): 13.9): the “CDA2-GFP sporulation assay sensitivity score” value in assay [1] is 5.4 (active). Further, the growth sensitivity score in assay [3] was 14.2 (active).

As for `COc1cc2c(cc1OC)C(=O)C(CC1CCN(Cc3ccccc3)CC1)C2` (configuration not stated) [Donepezil] (stock concentration (mM, diluted 1:100): 9.1), the “CDA2-GFP sporulation assay sensitivity score” value in assay [1] is 4.44 (inactive). Further, the growth sensitivity score in assay [2] is 3.1 (active); in assay [3], 2.75 (active).

`N[C@@H](C(=O)N[C@@H]1C(=O)N2C(C(=O)O)=C(CSc3cn[nH]n3)CS[C@H]12)c1ccc(O)cc1` [Seapuron] (stock concentration (mM, diluted 1:100): 8.6): the growth sensitivity score is -1.14 (inactive) in assay [2] and -0.6 (inactive) in assay [3].

With `CCn1cc(C(=O)O)c(=O)c2cc(F)c(N3CCN(C)CC3)cc21` [Pefloxacin mesylate] (stock concentration (mM, diluted 1:100): 7.9), the “CDA2-GFP sporulation assay sensitivity score” value in assay [1] is -0.85 (inactive). Also, the growth sensitivity score in assay [2] was 3.65 (active); in assay [3], -1.1 (inactive).

Turning to `CN(C)CCN(Cc1ccccc1)c1ccccn1` [Tripelennamine hydrochloride] (stock concentration (mM, diluted 1:100): 10), the “CDA2-GFP sporulation assay sensitivity score” value in assay [1] is 0.92 (inactive). For the same molecule, the growth sensitivity score is 0.66 (inactive) in assay [2] and 1.04 (inactive) in assay [3].

Regarding `CCCc1nc(C)c2c(=O)nc(-c3cc(S(=O)(=O)N4CCN(CC)CC4)ccc3OCC)[nH]n12` [Vardenafil citrate] (stock concentration (mM, diluted 1:100): 7.2), the “CDA2-GFP sporulation assay sensitivity score” value in assay [1] is 4.72 (inactive). The growth sensitivity score in assay [2] was 0.43 (inactive); in assay [3], -0.19 (inactive).

For the molecule `COc1ccc(CCN(C)CCCC(C#N)(c2ccc(OC)c(OC)c2)C(C)C)cc1OC` (configuration not stated) (stock concentration (mM, diluted 1:100): 10), in assay [1], the “CDA2-GFP sporulation assay sensitivity score” value is 2.38 (inactive). Further, in assay [3], the growth sensitivity score was 0.01 (inactive).

In the case of `Cc1c(O)cccc1C(=O)N[C@@H](CSc1ccccc1)[C@H](O)CN1C[C@H]2CCCC[C@H]2C[C@H]1C(=O)NC(C)(C)C` [Nelfinavir mesylate] (stock concentration (mM, diluted 1:100): 8.6), in assay [1], the “CDA2-GFP sporulation assay sensitivity score” value was 4.48 (inactive). Also, the values for the growth sensitivity score in assay [2] and in assay [3] were 16.2 (active) and 0.56 (inactive), respectively.

Take `Nc1ccn([C@@H]2O[C@H](CO)[C@@H](O)[C@@H]2O)c(=O)n1` [Cytarabine] (stock concentration (mM, diluted 1:100): 10): the “CDA2-GFP sporulation assay sensitivity score” value in assay [1] was -0.45 (inactive). The growth sensitivity score in assay [2] was -2.83; in assay [3], -0.01 (inactive).

Regarding `Cc1c(C(=O)NN2CCCCC2)nn(-c2ccc(Cl)cc2Cl)c1-c1ccc(I)cc1` (stock concentration (mM, diluted 1:100): 10), the “CDA2-GFP sporulation assay sensitivity score” value in assay [1] was -0.97 (inactive). The molecule also had a growth sensitivity score in assay [3] of -2.45.
